Pf growth 96h = P. falciparum growth inhibition at 96 hours; P. falciparum luciferase reporter growth, 96 h; Potency, µM (highest dose often 28.7 µM), for the others: top-dose activity change, negative = inhibition, hits mostly inhibitors; actives 6.9% (n = 320,000); further: on the % scale 0 is the no-effect control and ±100 the full control effect
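Luminescence readout: decreased luciferase signal marks inhibited growth of reporter-expressing P. falciparum in infected red cells (2% hematocrit, 0.05% parasitemia final), exposed to compound two generations (96 h, 37 C, 5% CO2).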
Pf growth 48h = P. falciparum growth inhibition at 48 hours (one generation) | AID 504832 | Potency, µM (titrated, usually from 28.7 µM), inactives show at the top dose activity change, negative = inhibition, most hits filed as inhibitors | P. falciparum luciferase growth in erythrocytes, 48 h | actives 5.9% (n = 310,000); further: on the % scale 0 is the no-effect control and ±100 the full control effect
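Luciferase-expressing P. falciparum in infected erythrocytes (2% hematocrit, 0.1% parasitemia final) in RPMI 1640/0.5% Albumax were exposed to compound for 48 hours at 37 C, 5% CO2; growth read as luminescence.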
AmpC inh detg = inhibitors of E. coli AmpC beta-lactamase with detergent; P00811; AmpC hydrolysis of nitrocefin, absorbance 480 nm, 0.01% Triton; Potency, µM (doses to about 114 µM), inactives show at the highest dose activity change, negative = inhibition, most hits filed as inhibitors; actives 0.041% (n = 370,000); AID 485294;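 further: 0% = no-compound wells and -100% = no-enzyme wells; nearly all actives have a fitted effect of over 25% in size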
Target sequence (P00811 whole entry, looked up): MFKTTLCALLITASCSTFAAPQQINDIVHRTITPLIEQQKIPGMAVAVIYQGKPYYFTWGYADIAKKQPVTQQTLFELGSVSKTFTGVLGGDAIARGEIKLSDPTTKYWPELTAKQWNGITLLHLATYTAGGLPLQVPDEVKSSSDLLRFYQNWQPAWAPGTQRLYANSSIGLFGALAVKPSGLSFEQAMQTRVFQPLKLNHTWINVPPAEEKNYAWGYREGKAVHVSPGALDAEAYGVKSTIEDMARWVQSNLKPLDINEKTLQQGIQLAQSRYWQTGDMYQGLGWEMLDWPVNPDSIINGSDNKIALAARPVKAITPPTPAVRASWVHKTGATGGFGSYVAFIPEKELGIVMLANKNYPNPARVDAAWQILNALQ
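20 mM phosphate pH 7.0 + 0.01% (detergent screen) or 0.0001% Triton X-100; 5.3 nM AmpC reagent; cpd preinc 15 min RT; nitrocefin (800 uM stock) to start; A480 q20 s × 4 min; Activity was normalised to no-enzyme and no-compound control wells.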
AmpC no deterg = blocks E. coli AmpC beta-lactamase in detergent-free assay; P00811; AmpC nitrocefin hydrolysis, absorbance 480 nm, 0.0001% Triton; Potency, µM (highest dose often 57.1 µM), inactives show top-dose activity change, negative = inhibition, actives largely listed as inhibitors; actives 0.52% (n = 330,000);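 further: plate controls were no compound for no effect and no enzyme for full effect; nearly all actives have a fitted effect of over 20% in size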
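AmpC (5.3 nM in the dispensed reagent) in 20 mM phosphate pH 7.0 with 0.01% (detergent screen) or 0.0001% Triton X-100 was preincubated with compounds for 15 min at room temperature. Nitrocefin was then added from an 800 uM solution, and hydrolysis was followed at 480 nm.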
Sm TGR inh = blocks Schistosoma mansoni thioredoxin glutathione reductase; Q962Y6; purified TGR, DTNB reduction, TNB absorbance 405 nm; Potency, µM (titrated, usually from 114 µM), inactives show at the top dose activity change, negative = inhibition, most hits filed as inhibitors; actives 3% (n = 360,000); further: on the % scale 0 is the no-effect control and ±100 the full control effect; nearly all actives have a fitted effect of over 60% in size
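TGR 20 nM + NADPH 100 uM (dispensed conc.), cpd preinc 15 min RT; start with NADPH (500 uM addition) then DTNB (15 mM addition). Kinetic TNB absorbance, 405 nm filter. Four-parameter Hill fit across titration.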
SARS PLpro yeast = SARS-CoV PLP inhibition in yeast; S. cerevisiae expressing SARS-CoV PLpro, growth rescue; Potency, µM (series often up to 32.9 µM), inactives show at the top dose activity, positive = growth rescue, most hits filed as activators; actives 0.19% (n = 330,000); AID 485353; calls by dose curve; further: 0% is about no effect; nearly all actives have a fitted effect of over 55% in size
* = called active by the depositor; ? = inconclusive; . = no result shown. Sampled rows, rich in hits. Any-hit rate of the full collection: about 12%. Unless noted, the call rests on the fitted dose curve; in most records, active means well fitted curve in the direction sought with a large enough effect; inconclusive means small, poorly fitted or top-dose-only effect, or another doubt; inactive means no such curve, though single readings can be large; an effect the other way counts as inactive or inconclusive. Potency means the concentration at half of the fitted maximal effect.

SMILES	Pf growth 96h	Pf growth 48h	AmpC inh detg	AmpC no deterg	Sm TGR inh	SARS PLpro yeast
Cn1c(=O)[nH]c(=O)c2c1nc(SCCO)n2Cc1ccccc1Cl	?	-26%	-1%	-6%	3%	-4%
Cc1n[nH]c(C)c1S(=O)(=O)N1CCN(c2ccccn2)CC1	36%	-4%	-7%	.	6%	.
COc1cc(/C=C/[N+](=O)[O-])ccc1O	?	?	0%	-43%	35µM*	-79%
CCOc1ccccc1NC(=O)c1c(NCc2sccc2C)sc2c1CCCCC2	.	.	0%	.	40µM*	.
O=C(Nc1cccc(C(=O)NC2CC2)c1)c1ccc(Cl)c(S(=O)(=O)N2CCOCC2)c1	13µM*	?	-5%	-17%	-14%	2%
O=C(CNC(=O)c1ccc(F)cc1)OCc1cc(=O)n2nc(C3CC3)sc2n1	.	.	12%	.	-7%	.
CCc1ccc2c(c1)N(C[C@H](C)CN(C)C)c1ccccc1S2	15µM*	17µM*	.	.	.	.
Cc1cc(NC(=O)CSc2nnc(-c3ccccc3)n2Cc2ccco2)no1	?	?	0%	-18%	-24%	5%
CC1CCc2nc3ncn(Cc4cccc(F)c4)c(=O)c3cc2C1 (centres undefined)	.	.	2%	.	-1%	.
CCOC(=O)c1c(NC(=O)C(C)N2CCN(C(=O)c3ccco3)CC2)sc2c1CCCC2 (centres undefined)	?	.	2%	109%	-23%	-22%
Cc1nnc(NC(=O)C2CC(=O)N(Cc3ccccc3)C2)s1 (centres undefined)	?	-7%	3%	-15%	0%	?
COC(=O)c1[nH]c2ccccc2c1NC(=O)CN1CCN(c2cccc(OC)c2)C(C)C1 (centres undefined)	.	9.3µM*	0%	42%	4%	-9%
CCCc1nn2c(=O)cc(CSCC(=O)Nc3nnc(CC)s3)nc2s1	10µM*	-16%	-8%	2%	3%	5%
COc1ccc2cc(C(c3nnnn3Cc3ccc(F)cc3)N3CCCCCC3)c(=O)[nH]c2c1 (centres undefined)	.	12µM*	0%	31%	16µM*	2%
COCCN(C(=O)COC(=O)CCCOc1ccc(OC)cc1)c1c(N)n(Cc2ccccc2)c(=O)[nH]c1=O	13%	7%	-1%	104%	?	7%
Cn1c(N)c(C(=O)COC(=O)c2cc(S(=O)(=O)N3CCCCC3)ccc2Cl)c(=O)n(C)c1=O	-7%	-3%	-5%	24%	8%	12%
COc1ccc(C(CCNCc2ccccc2)c2ccc(F)cc2)cc1 (centres undefined)	0%	0%	-16%	1%	-1%	10%
CCOC(=O)CCc1c(C)nc(SCCN2CCCC2)c(C#N)c1C	5.2µM*	?	0%	20%	-3%	9%
COc1cccc(CNC(=O)c2ccc3oc(=O)n(Cc4ccccc4)c3c2)c1	.	.	1%	.	9%	.
CC1/C(=N/O)CC(c2ccccc2)N(C)C1c1ccccc1 (centres undefined)	?	13µM*	?	-20%	2%	-65%
COc1ccc(C2=CC(c3cc(OC)c(OC)c(OC)c3)NC(=S)N2)cc1 (centres undefined)	.	?	0%	-18%	-3%	-5%
Cc1ccccc1NC(=O)C1Cc2ccccc2CN1C(=O)c1ccco1 (centres undefined)	-27%	-22%	-12%	-32%	11µM*	-4%
COc1ccc(CCNC(=O)c2cc3c(=O)n4cccc(C)c4nc3n(CC3CCCO3)c2=N)cc1 (centres undefined)	?	1.5µM*	-12%	-19%	-21%	-6%
CCCCn1cnc2cc(NCc3ccccc3Cl)ccc21	.	.	-2%	.	0%	.
CN(Cc1cnn(C)c1)C(=O)CC1C(=O)NCCN1Cc1cccc(Oc2ccccc2)c1 (centres undefined)	-2%	-11%	1%	110%	40µM*	5%
SMILES	Pf growth 96h	Pf growth 48h	AmpC inh detg	AmpC no deterg	Sm TGR inh	SARS PLpro yeast
COc1cnc(-c2ccccn2)nc1Sc1ccccc1	?	13µM*	6%	60%	6%	?
Cc1onc(-c2ccccc2)c1C(=O)OCC(=O)Nc1cccc(Cl)c1	?	12µM*	5%	-1%	0%	-2%
COc1cc(/C=N/n2c(-c3cc(C)[nH]n3)n[nH]c2=S)cc(OC)c1O	-9%	-7%	7%	-19%	-3%	-1%
CC(=O)c1cccc(NC(=O)CN2C(=O)CC(c3ccc(C)cc3C)=Nc3ccccc32)c1	.	.	-7%	.	4%	.
Cc1ccc(NC(=O)c2cc(=O)c3ccccc3o2)cc1S(=O)(=O)N1CCOCC1	4.7µM*	8.3µM*	0%	-14%	9%	-1%
COc1ccc(NC(=O)c2cccc(S(=O)(=O)N3CCN(c4ccccc4)CC3)c2)c(OC)c1	?	10µM*	0%	-10%	-9%	7%
CCC(=O)c1ccc(OCC(=O)OCC(=O)Nc2sccc2C(N)=O)cc1	10%	13%	-4%	-35%	12%	-3%
CC(=O)c1ccc(C(=O)NC2CCCN(Cc3ccccc3F)C2)cc1 (centres undefined)	5.9µM*	-11%	-12%	-5%	-2%	0%
COc1ccc(CN2C(=O)CS(=O)CC2=O)cc1OC	57%	5%	-4%	-1%	-24%	-3%
C=CCn1c(C)cc(C(=O)CSc2nnc(-c3cccc(S(=O)(=O)N(CC)CC)c3)o2)c1C	?	10µM*	6%	-5%	1%	0%
COc1ccc(CCN(C)C2CCCN(C(=O)Cn3cccn3)C2)cc1OC (centres undefined)	-7%	-6%	?	89%	?	2%
COc1c(C)cc(S(=O)(=O)Nc2cccc(-c3ccc(N4CCOCC4)nn3)c2)c(C)c1C	.	.	22%	.	4%	.
CCOC(=O)C1Nc2ccc(Br)cc2C2C=CCC12 (centres undefined)	13µM*	?	-4%	-27%	28µM*	-4%
Nn1cc(-c2ccccc2)nc1SCC(=O)N1CCN(S(=O)(=O)c2ccc3ccccc3c2)CC1	.	9.3µM*	-12%	-9%	2%	0%
O=C(CCn1nnnc1CN1CCOCC1)N1CCC(c2ccccc2F)C1 (centres undefined)	40%	-9%	2%	-3%	25µM*	-4%
O=C(O)c1ccccc1C(=O)NNc1ccc(F)cc1	71%	-2%	1%	-22%	50µM*	1%

Screening results from PubChem BioAssay.
